Assay results published in PubChem BioAssay (EPA / NIEHS).
Where “and” joins values, the source holds several entries; their conditions need not be identical. Equal values may be shown once. Results filed as inconclusive are left out. Some compounds were tested as several samples or in several runs, with calls that do not always agree. Calls of active or inactive are those of the source. How the source made its calls: active means hit-call score of the fitted dose curve at least 0.9, where 1 is the maximum; inconclusive means response in the unintended direction; inactive means score below 0.9.

Tests used:
[1] = target: human Thromboxane A2 Receptor (TXA2), TBXA2R (gene 6915) (UniProt P21731); assay: NVS_GPCR_hTXA2: NovaScreen (NVS) G Protein-Coupled Receptor Assay for human Thromboxane A2 Receptor (TXA2) (AID 2283282);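 further: actives reduce bound radioligand signal relative to DMSO baseline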
How it was run: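 Screening ran at 25 uM in duplicate, with concentration series for confirmed actives. Each test measures radioligand binding to human platelet protein after 1 h, cell-free, using filter-based scintillation detection of signal loss relative to DMSO.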

[2] = target: human Opioid Receptor Delta 1 (Opiate D1), OPRD1 (gene 4985) (UniProt P41143); assay: NVS_GPCR_hOpiate_D1: NovaScreen (NVS) G Protein-Coupled Receptor Assay for human Opioid Receptor Delta 1 (Opiate D1) (AID 2283280)
How it was run: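 Radioligand displacement on membranes from CHO cells expressing the receptor, read by filter scintillation counting 1 h after dosing. Duplicate single-point screen at 25 uM, then concentration series for actives; loss of signal versus DMSO.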

[3] = target: human Orphanin, Opioid Related Nociceptin Receptor 1 (ORL1), OPRL1 (gene 4987) (UniProt P41146); assay: NVS_GPCR_hORL1: NovaScreen (NVS) G Protein-Coupled Receptor Assay for human Orphanin, Opioid Related Nociceptin Receptor 1 (ORL1) (AID 2283283)
How it was run: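 Filter-based radioligand displacement with receptor extracted from HEK293 cells, read 1 hour after dosing by scintillation counting. Duplicate single-point screen at 25 uM; qualifying chemicals then run in concentration-response to 50 uM, analysed relative to DMSO.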

[4] = target: rat Serotonin, 5-Hydroxytryptamine Receptor 1 (5HT1), Non-Selective Binding, Htr1a (gene 24473) (UniProt P19327); assay: NVS_GPCR_r5HT1_NonSelective: NovaScreen (NVS) G Protein-Coupled Receptor Assay for rat Serotonin, 5-Hydroxytryptamine Receptor 1 (5HT1), Non-Selective Binding (AID 2283286)
How it was run: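 Rat cortical membranes, radioligand displacement, 1 h incubation, read by filter scintillation. Primary screen in duplicate at 25 uM. Hits (e.g. ≥30% inhibition) went to concentration-response up to 50 uM, fitted as loss of binding versus DMSO.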

[5] = tested on: rabbit Platelet Activating Factor Receptor (PAF), gene 100354046; assay: NVS_GPCR_rabPAF: NovaScreen (NVS) G Protein-Coupled Receptor Assay for rabbit Platelet Activating Factor Receptor (PAF) (AID 2283287)
How it was run: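 Rabbit platelet membrane preparation; radioligand displacement read by filter-based scintillation counting 1 h after dosing, loss of signal versus DMSO. Primary screen in duplicate at 25 uM, actives followed up in concentration series.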

[6] = target: rat Adrenergic, Alpha 1, Non-selective Receptor (Adra1), Adra1a (gene 29412) (UniProt P43140); assay: NVS_GPCR_rAdra1_NonSelective: NovaScreen (NVS) G Protein-Coupled Receptor Assay for rat Adrenergic, Alpha 1, Non-selective Receptor (Adra1) (AID 2283289)
How it was run: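 Rat forebrain membranes; radioligand displacement read by filter-based scintillation counting 1 h after dosing. Primary screen in duplicate at 25 uM; hits (e.g. ≥30% inhibition) rerun as concentration–response to 50 uM max. Fitted versus DMSO.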

[7] = target: human Opioid Receptor Mu (Opiate Mu), OPRM1 (gene 4988) (UniProt P35372); assay: NVS_GPCR_hOpiate_mu: NovaScreen (NVS) G Protein-Coupled Receptor Assay for human Opioid Receptor Mu (Opiate Mu) (AID 2283290);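 further: hits lower bound tracer signal versus DMSO meaning displacement of the ligand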
How it was run: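 Primary screen in duplicate at 25 uM, with actives followed in concentration series. CHO-derived receptor membranes, cell-free; bound radioligand read by scintillation counting after filtration at 2.5 h, decrease scored against DMSO.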

[8] = target: guinea pig Bradykinin Receptor B2 (BK2), BDKRB2 (gene 100135486) (UniProt O70526); assay: NVS_GPCR_gBK2: NovaScreen (NVS) G Protein-Coupled Receptor Assay for guinea pig Bradykinin Receptor B2 (BK2) (AID 2283292)
How it was run: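 Radioligand displacement on guinea pig ileum membranes for 1 h, read by filter-based scintillation counting; loss of signal relative to DMSO. Compounds were screened in duplicate at 25 uM, and those passing the threshold were retested in concentration-response up to 50 uM.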

[9] = target: guinea pig Serotonin, 5-Hydroxytryptamine Receptor 4 (5HT4), HTR4 (gene 100135548) (UniProt O70528); assay: NVS_GPCR_g5HT4: NovaScreen (NVS) G Protein-Coupled Receptor Assay for guinea pig Serotonin, 5-Hydroxytryptamine Receptor 4 (5HT4) (AID 2283294)
How it was run: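 Guinea pig striatal membranes; radioligand competitive displacement, filtration and scintillation counting after 1 h. Primary screen in duplicate at 25 uM; actives then tested in concentration series; loss of binding signal fitted relative to DMSO.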

[10] = target: rat Serotonin, 5-Hydroxytryptamine Receptor (5HT), Non-Selective Binding, Htr1a (gene 24473) (UniProt P19327); assay: NVS_GPCR_r5HT_NonSelective: NovaScreen (NVS) G Protein-Coupled Receptor Assay for rat Serotonin, 5-Hydroxytryptamine Receptor (5HT), Non-Selective Binding (AID 2283295)
How it was run: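 Radioligand displacement on rat cortical membranes, 1 h incubation, filter-based scintillation counting. Primary duplicates at 25 uM, actives retested in concentration series; loss of signal fitted against DMSO as baseline.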

[11] = target: rat Adrenergic, Alpha 1A Receptor (Adra1A), Adra1a (gene 29412) (UniProt P43140); assay: NVS_GPCR_rAdra1A: NovaScreen (NVS) G Protein-Coupled Receptor Assay for rat Adrenergic, Alpha 1A Receptor (Adra1A) (AID 2283296)
How it was run: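 Rat cortical membranes pretreated with chlorethyl clonidine; competitive radioligand displacement, 1 h. Filter-based scintillation counting. Primary screen in duplicate at 25 uM, actives followed in concentration series.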

[12] = tested on: rat Adrenergic, Alpha 1B Receptor (Adra1B), gene 24173; assay: NVS_GPCR_rAdra1B: NovaScreen (NVS) G Protein-Coupled Receptor Assay for rat Adrenergic, Alpha 1B Receptor (Adra1B) (AID 2283297)
How it was run: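 Rat liver membranes, radioligand displacement with filter-based scintillation detection, 1 h incubation. Primary screen in duplicate at 25 uM; actives retested in concentration series; activity relative to DMSO.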

[13] = target: rat Histamine Receptor (H3), Hrh3 (gene 85268) (UniProt Q9QYN8); assay: NVS_GPCR_rH3: NovaScreen (NVS) G Protein-Coupled Receptor Assay for rat Histamine Receptor (H3) (AID 2283303)
How it was run: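 Rat forebrain membranes incubated 1 h with compound; radioligand displacement measured by filter-based scintillation counting. Single-concentration duplicates at 25 µM, then concentration-response up to 50 µM, relative to DMSO.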

Adra2b (gene 24174) = Adra2b (gene 24174) (UniProt P19328); assay: NVS_GPCR_rmAdra2B: NovaScreen (NVS) G Protein-Coupled Receptor Assay for hybird cells Adrenergic, Alpha 2B Receptor (Adra2B) (AID 2283306)
How it was run: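 Radioligand filter-binding assay on membrane proteins from neuroglioma/blastoma hybrid cells (rodent), 1 h after dosing; scintillation counting, loss of signal vs DMSO. Primary screen in duplicate at 25 uM, actives then run in concentration series.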

[14] = target: rat Glutamate Metabotropic Receptor 5 (MGluR5), Grm5 (gene 24418) (UniProt P31424); assay: NVS_GPCR_rmMGluR5: NovaScreen (NVS) G Protein-Coupled Receptor Assay for rat Glutamate Metabotropic Receptor 5 (MGluR5) (AID 2283307)
How it was run: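 Rat whole-brain membrane preparation; filter-based radioligand binding read by scintillation counting, 1.5 h after dosing. Single-point screen at 25 uM in duplicate; hits over threshold (e.g. 30% inhibition) retested in concentration-response up to 50 uM; loss of signal vs DMSO.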

[15] = target: rat Neurokinin-1 Receptor (NK1), Tacr1 (gene 24807) (UniProt P14600); assay: NVS_GPCR_rNK1: NovaScreen (NVS) G Protein-Coupled Receptor Assay for rat Neurokinin-1 Receptor (NK1) (AID 2283309)
How it was run: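 Rat submaxillary gland membranes; radioligand displacement read by filter-based scintillation counting after 1 h. Primary screen in duplicate at 25 uM; actives retested in concentration series; loss of binding fitted versus DMSO.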

[16] = target: rat Opioid Receptor, Non-selective Sodium (Na+) Binding, Oprm1 (gene 25601) (UniProt P33535); assay: NVS_GPCR_rOpiate_NonSelectiveNa: NovaScreen (NVS) G Protein-Coupled Receptor Assay for rat Opioid Receptor, Non-selective Sodium (Na+) Binding (AID 2283311)
How it was run: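 Rat forebrain membranes, radioligand displacement with filter scintillation counting, 1.5 h incubation. Screened in duplicate at 25 µM; hits then run in concentration-response up to 50 µM; loss of binding fitted versus DMSO.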

[17] = target: rat Neonicotinoid receptor (NNR), Chrna7 (gene 25302) (UniProt Q05941); assay: NVS_LGIC_rNNR_BungSens: NovaScreen (NVS) Ligand-Gated Ion Channel Assay for rat Neonicotinoid receptor (NNR) (AID 2283315)
How it was run: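 Radioligand displacement binding on rat cortical membranes, 2.5 h incubation, filtration and scintillation counting. Loss of specific binding fitted relative to DMSO.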

[18] = target: rat Adrenergic Receptor, Beta (Adrb), Non-selective Binding, Adrb1 (gene 24925) (UniProt P18090); assay: NVS_GPCR_rAdrb_NonSelective: NovaScreen (NVS) G Protein-Coupled Receptor Assay for rat Adrenergic Receptor, Beta (Adrb), Non-selective Binding (AID 2283298)
How it was run: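 Non-selective beta-adrenergic radioligand binding in rat cortical membranes, 1 h incubation, filter-based scintillation read-out. Primary screen 25 uM in duplicate; hits retested in concentration-response up to 50 uM, DMSO baseline.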

[19] = target: rat Vasopressin 1 Receptor (V1), Avpr1a (gene 25107) (UniProt P30560); assay: NVS_GPCR_rV1: NovaScreen (NVS) G Protein-Coupled Receptor Assay for rat Vasopressin 1 Receptor (V1) (AID 2283316)
How it was run: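 Radioligand binding on rat liver membranes, 1.5 h incubation, filter-based scintillation counting. Single 25 uM screen in duplicate; chemicals meeting threshold (e.g. 30% inhibition) run in concentration-response up to 50 uM.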

Chain of human Opioid Receptor Mu (Opiate Mu), OPRM1 (gene 4988) (P35372 whole entry, looked up): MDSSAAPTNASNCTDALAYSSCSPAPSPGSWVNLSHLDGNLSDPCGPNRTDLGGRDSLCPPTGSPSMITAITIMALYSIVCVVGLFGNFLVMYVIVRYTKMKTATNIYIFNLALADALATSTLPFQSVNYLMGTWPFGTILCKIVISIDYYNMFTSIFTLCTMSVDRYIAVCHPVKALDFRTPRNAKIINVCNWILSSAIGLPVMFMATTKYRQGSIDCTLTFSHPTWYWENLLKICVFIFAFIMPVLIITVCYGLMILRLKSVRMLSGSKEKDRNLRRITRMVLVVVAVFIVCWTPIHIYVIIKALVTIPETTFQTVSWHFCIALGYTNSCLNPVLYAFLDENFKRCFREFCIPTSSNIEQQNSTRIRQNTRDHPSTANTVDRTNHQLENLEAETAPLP
Chain of rat Opioid Receptor, Non-selective Sodium (Na+) Binding, Oprm1 (gene 25601) (P33535 whole entry, looked up): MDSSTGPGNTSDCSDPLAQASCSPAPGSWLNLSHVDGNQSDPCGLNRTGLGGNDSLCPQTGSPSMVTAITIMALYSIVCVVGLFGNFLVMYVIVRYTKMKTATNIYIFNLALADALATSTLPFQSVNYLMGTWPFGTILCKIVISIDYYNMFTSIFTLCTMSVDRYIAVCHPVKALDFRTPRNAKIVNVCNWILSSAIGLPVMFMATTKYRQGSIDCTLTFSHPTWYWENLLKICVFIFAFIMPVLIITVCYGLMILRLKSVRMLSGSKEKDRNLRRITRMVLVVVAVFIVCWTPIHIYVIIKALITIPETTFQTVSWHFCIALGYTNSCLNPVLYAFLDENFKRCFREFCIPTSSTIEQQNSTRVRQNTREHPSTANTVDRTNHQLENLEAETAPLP
Chain of human Thromboxane A2 Receptor (TXA2), TBXA2R (gene 6915) (P21731 whole entry, looked up): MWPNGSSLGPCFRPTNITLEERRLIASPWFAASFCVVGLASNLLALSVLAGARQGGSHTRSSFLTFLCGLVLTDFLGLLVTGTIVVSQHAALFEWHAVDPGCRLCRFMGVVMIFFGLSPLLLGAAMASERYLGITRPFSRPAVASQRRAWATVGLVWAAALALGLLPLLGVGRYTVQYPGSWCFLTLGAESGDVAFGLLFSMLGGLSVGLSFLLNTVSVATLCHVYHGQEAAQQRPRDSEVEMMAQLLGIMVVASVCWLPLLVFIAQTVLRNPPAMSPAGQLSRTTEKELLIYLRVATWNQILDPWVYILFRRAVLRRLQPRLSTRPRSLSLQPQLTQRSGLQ
Chain of rat Neonicotinoid receptor (NNR), Chrna7 (gene 25302) (Q05941 whole entry, looked up): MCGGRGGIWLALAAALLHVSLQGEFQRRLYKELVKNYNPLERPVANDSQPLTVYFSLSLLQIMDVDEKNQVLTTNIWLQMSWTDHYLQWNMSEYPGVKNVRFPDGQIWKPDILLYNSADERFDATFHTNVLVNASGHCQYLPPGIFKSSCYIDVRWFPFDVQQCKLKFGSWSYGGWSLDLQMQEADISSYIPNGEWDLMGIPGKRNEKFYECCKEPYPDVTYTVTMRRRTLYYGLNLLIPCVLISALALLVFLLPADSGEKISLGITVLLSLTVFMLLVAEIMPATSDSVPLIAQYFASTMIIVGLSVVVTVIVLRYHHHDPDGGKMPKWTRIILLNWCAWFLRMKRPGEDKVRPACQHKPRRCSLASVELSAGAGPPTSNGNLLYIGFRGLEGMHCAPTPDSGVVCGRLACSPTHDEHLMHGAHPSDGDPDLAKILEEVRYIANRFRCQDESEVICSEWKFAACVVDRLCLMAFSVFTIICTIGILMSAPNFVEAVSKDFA
Chain of human Orphanin, Opioid Related Nociceptin Receptor 1 (ORL1), OPRL1 (gene 4987) (P41146 whole entry, looked up): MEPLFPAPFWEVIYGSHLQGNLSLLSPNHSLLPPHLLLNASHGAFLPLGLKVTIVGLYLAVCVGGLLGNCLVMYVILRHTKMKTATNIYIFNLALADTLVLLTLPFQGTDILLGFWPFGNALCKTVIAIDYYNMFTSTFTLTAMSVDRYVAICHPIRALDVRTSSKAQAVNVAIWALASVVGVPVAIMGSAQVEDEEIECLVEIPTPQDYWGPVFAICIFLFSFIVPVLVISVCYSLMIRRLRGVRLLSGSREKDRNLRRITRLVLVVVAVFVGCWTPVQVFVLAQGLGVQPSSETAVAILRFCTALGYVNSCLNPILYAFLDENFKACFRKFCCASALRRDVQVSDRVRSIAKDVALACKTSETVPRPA
Chain of guinea pig Bradykinin Receptor B2 (BK2), BDKRB2 (gene 100135486) (O70526 whole entry, looked up): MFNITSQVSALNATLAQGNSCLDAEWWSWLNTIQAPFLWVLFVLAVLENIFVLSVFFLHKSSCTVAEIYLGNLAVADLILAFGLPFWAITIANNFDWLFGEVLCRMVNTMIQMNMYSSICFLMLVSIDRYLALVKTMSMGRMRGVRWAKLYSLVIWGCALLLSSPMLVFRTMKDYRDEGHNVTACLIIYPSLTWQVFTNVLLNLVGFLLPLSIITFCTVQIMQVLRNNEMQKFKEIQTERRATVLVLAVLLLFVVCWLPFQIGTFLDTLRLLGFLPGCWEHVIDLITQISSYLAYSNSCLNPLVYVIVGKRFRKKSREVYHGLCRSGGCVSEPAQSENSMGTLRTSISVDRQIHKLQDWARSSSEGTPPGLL
Chain of human Opioid Receptor Delta 1 (Opiate D1), OPRD1 (gene 4985) (P41143 whole entry, looked up): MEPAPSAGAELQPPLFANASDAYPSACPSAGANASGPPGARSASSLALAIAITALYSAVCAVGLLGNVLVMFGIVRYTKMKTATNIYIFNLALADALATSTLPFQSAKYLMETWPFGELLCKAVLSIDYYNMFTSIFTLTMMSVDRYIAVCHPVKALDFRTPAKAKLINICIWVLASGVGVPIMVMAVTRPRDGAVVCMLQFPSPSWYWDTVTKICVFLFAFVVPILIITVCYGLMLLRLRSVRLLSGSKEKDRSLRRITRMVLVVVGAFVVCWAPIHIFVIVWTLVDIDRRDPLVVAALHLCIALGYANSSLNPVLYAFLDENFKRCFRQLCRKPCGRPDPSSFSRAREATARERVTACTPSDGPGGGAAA
Chain of rat Vasopressin 1 Receptor (V1), Avpr1a (gene 25107) (P30560 whole entry, looked up): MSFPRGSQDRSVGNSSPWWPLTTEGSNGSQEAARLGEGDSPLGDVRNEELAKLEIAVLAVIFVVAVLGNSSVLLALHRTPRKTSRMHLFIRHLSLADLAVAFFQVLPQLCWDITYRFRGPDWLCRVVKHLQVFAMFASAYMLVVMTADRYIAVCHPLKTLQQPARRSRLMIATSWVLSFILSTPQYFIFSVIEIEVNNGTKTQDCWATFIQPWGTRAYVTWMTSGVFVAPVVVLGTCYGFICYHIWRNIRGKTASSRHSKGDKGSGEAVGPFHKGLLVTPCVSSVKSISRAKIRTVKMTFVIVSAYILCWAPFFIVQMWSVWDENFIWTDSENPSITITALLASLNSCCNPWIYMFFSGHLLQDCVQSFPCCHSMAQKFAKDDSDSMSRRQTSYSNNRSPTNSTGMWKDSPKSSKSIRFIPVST
Chain of guinea pig Serotonin, 5-Hydroxytryptamine Receptor 4 (5HT4), HTR4 (gene 100135548) (O70528 whole entry, looked up): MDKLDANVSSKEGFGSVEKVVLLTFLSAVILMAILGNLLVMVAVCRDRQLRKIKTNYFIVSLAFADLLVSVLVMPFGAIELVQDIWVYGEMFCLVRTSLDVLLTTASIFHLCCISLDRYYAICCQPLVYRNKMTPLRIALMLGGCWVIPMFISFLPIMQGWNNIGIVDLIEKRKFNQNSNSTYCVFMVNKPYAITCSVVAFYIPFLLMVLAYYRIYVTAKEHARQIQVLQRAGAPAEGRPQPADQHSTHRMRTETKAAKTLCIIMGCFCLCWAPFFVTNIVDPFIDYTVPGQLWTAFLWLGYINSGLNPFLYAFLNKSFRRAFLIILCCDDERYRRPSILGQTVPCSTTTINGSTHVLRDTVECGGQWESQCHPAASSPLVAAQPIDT
Chain of rat Serotonin, 5-Hydroxytryptamine Receptor (5HT), Non-Selective Binding, Htr1a (gene 24473) (P19327 whole entry, looked up): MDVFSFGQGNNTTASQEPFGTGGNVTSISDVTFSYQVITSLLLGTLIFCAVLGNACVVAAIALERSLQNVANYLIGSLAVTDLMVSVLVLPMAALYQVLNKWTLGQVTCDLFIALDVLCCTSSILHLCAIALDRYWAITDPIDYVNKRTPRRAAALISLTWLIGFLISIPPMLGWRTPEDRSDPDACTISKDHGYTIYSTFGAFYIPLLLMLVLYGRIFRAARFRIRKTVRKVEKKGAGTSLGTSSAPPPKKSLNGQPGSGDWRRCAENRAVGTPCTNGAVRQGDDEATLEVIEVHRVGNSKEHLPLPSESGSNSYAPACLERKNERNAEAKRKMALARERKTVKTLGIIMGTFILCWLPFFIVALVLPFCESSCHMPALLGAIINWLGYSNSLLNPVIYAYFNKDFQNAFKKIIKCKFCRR
Chain of rat Serotonin, 5-Hydroxytryptamine Receptor 1 (5HT1), Non-Selective Binding, Htr1a (gene 24473) (P19327 whole entry, looked up): as above
Chain of rat Neurokinin-1 Receptor (NK1), Tacr1 (gene 24807) (P14600 whole entry, looked up): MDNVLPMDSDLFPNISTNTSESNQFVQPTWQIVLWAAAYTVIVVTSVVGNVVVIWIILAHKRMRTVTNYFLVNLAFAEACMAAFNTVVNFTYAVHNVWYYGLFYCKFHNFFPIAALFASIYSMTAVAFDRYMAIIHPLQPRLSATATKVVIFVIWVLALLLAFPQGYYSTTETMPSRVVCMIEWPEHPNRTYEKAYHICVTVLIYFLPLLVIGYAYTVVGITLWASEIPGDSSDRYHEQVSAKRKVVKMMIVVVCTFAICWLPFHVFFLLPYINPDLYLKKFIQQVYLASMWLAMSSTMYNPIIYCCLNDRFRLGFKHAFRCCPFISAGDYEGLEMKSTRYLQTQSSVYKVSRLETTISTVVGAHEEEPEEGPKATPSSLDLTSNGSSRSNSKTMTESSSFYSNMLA

## CC/C=C\C#N
[1]
  outcome: inactive

## CC(C)(C)c1cc(CCC(=O)OCCSCCOC(=O)CCc2cc(C(C)(C)C)c(O)c(C(C)(C)C)c2)cc(C(C)(C)C)c1O
[1]
  outcome: inactive

## Cc1cccc(O)c1
[1]
  outcome: inactive

## O=S1(=O)CC(Cl)(Cl)C(Cl)(Cl)C1
[1]
  outcome: inactive

## O=C(c1ccc(OCCN2CCCCC2)cc1)c1c(-c2ccc(O)cc2)sc2cc(O)ccc12
[2]
  AC50: 5.28 µM (active)
[3]
  AC50: 0.982 µM (active)
[4]
  AC50: 18.5 µM (active)
[5]
  AC50: 12.1 µM (active)
[6]
  AC50: 1.49 µM (active)
[7]
  AC50: 711 nM (active)
[8]
  outcome: inactive
[9]
  AC50: 4.36 µM (active)
[10]
  AC50: 5.24 µM (active)
[11]
  AC50: 5.36 µM (active)
[12]
  AC50: 5.62 µM (active)
[13]
  AC50: 25 µM (active)
Adra2b (gene 24174)
  AC50: 10.7 µM (active)
[14]
  outcome: inactive
[15]
  AC50: 18.2 µM (active)
[16]
  AC50: 1.96 µM (active)
[17]
  outcome: inactive

## CC/C(=C(\c1ccccc1)c1ccc(OCCN(C)C)cc1)c1ccccc1
[2]
  outcome: inactive
[3]
  AC50: 9.83 µM (active)
[5]
  outcome: inactive
[7]
  outcome: inactive
[8]
  outcome: inactive
[18]
  AC50: 5.74 µM (active)
[16]
  outcome: inactive
[17]
  outcome: inactive
[19]
  outcome: inactive

## Cc1cc(O)c(C)c(C)c1O
[1]
  outcome: inactive
[17]
  outcome: inactive

## C=C1CC[C@H]2O[C@]2(C)CC[C@@H]2[C@@H]1CC2(C)C
[17]
  AC50: 15.6 µM (active)

## c1ccc2c(c1)-c1ccc3ccc4cccc5cc-2c1c3c45
[7]
  AC50: 3450 nM (active)

## COc1ccccc1NC(=O)CC(C)=O
[1]
  outcome: inactive

## C#C[C@]1(O)CC[C@H]2[C@@H]3CCc4cc(O)ccc4[C@H]3CC[C@@]21C
[7]
  AC50: 25 µM (active) and 6.05 µM (active)
  outcome: inactive
[9]
  AC50: 2.64 µM (active)
[16]
  outcome: inactive
[19]
  AC50: 25 µM (active)
